Measured values published in PubChem BioAssay AID720553 (National Center for Advancing Translational Sciences (NCATS), 2013).
Screen size: about 340,000 compounds; about 3,300 (0.97%) were called active. The sample as a whole holds a higher share of actives than the screen did. Values without a mark were called inactive.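 The calls were made as follows: active = maximum activity change below -70%; inconclusive = maximum activity change from -70% to -50%; inactive = maximum activity change above -50%.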

These molecules were tested on Potassium voltage-gated channel subfamily H member 2, brain isoform KCNH2 3.1 (human) (assay: qHTS for Inhibitors of KCHN2 3.1: Mutant qHTS). Settings: U2OS KCNH2 3.1, thallium flux FluxOr; stronger effect = lower value.
Procedure, shortened: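 Measured as rate of thallium-driven FluxOr signal in transduced U2OS cells carrying the 3.1 channel, read kinetically for 2 min upon stimulation; values are rate constants scaled to DMSO control wells.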
% is scaled to controls: 0 for no effect and ±100 for the full control effect.

Structure (SMILES) | activity change
COC(=O)N(C)C[C@@H]1OCc2cnnn2CCCC(=O)N([C@@H](C)CO)C[C@@H]1C | 5.22%
COc1ccc(C2=NS(=O)(=O)N(C)C(C(=O)N(C)Cc3ccccc3)=C2)cc1 | 7.33%
CC(=O)Nc1ccc(OCC(O)CN2CCN(c3ccccc3Cl)CC2)cc1 (configuration not stated) | -1.41%
O=C(Nc1ccc2c(c1)nc1n2CCCCC1)c1cc(S(=O)(=O)N2CCOCC2)ccc1Cl | -83.4% (active)
COc1ccc(C(=O)NC2CC2)cc1OC1CCN(C/C=C/c2ccccc2)CC1 | -96.9% (active)
O=C(Nc1ccc(N2CCCCC2)cc1)c1cc(S(=O)(=O)N2CCOCC2)ccc1F | -0.576%
COC(=O)c1cccc(NC(=O)CN2CCC(NC(=O)c3cc(OC)c(OC)c(OC)c3)CC2)c1 | -11.4%
C=CCNC(=O)/C(=C\c1cccc([N+](=O)[O-])c1)NC(=O)c1ccccc1 | -8.85%
Cc1cc(OCC(=O)Nc2nccs2)c2c(C)c(C)c(=O)oc2c1 | -8.76%
Cc1nc2nc[nH]n2c(=O)c1NC(=O)c1cccc(OCC(C)C)c1 | -182% (active)
CC1=C(C(=O)N2CCOCC2)CC(CC(=O)NCc2ccco2)C(=O)N1Cc1ccc(F)cc1 (configuration not stated) | -24.5%
CCc1cc(C(=O)c2ccc(OC)cc2)c(NC(=O)CN2CCN(C)CC2)s1 | -103% (active)
CCOc1ccc(Br)cc1S(=O)(=O)N1CCC(C(=O)O)CC1 | -119% (active)
Cc1cc(Cl)ccc1C(=O)C1CCCN(C(=O)c2ccc3c(c2)OCO3)C1 (configuration not stated) | 1.67%
CCN(CC)C(=O)C1=C(C)N(Cc2ccccc2)C(=O)C(CC(=O)NC(c2ccccc2)c2ccccc2)C1 (configuration not stated) | 0.781%
Cc1cccc(N(CC(=O)N2CCCC2)S(C)(=O)=O)c1C | -8.33%
C=CCn1c(C23CC4CC(CC(C4)C2)C3)n[nH]c1=S | -5.08%
CN1CCN(C2Cc3ccc(Cl)cc3Sc3ccc(F)cc32)CC1 (configuration not stated) | -75.9% (active)
Nc1cc(=O)c2[nH]cnc2[nH]1 | 4.52%
COCCCN1C(=O)C(CC(=O)NCc2cccs2)CC(C(=O)N2CCOCC2)=C1C (configuration not stated) | 3.81%
Cc1ccc(-n2c(SCC(=O)NCCC3=CCCCC3)nc3n[nH]c(C)c3c2=N)cc1Cl | -4.71%
Cc1ccc(S(=O)(=O)N2C[C@@H](C)[C@]3(C2)[C@H](O)[C@H](OC(=O)NCc2ccccc2)C[C@H]2C(=O)N(c4ccccc4)C(=O)[C@H]23)cc1 | 5.25%

Structure (SMILES) | activity change
Cc1cc(-c2ccc(C)c(S(=O)(=O)Nc3ccc(S(N)(=O)=O)cc3)c2)on1 | 6.07%
NC(CSC(c1ccccc1)(c1ccccc1)c1ccc(-c2ccccc2)cc1)C(=O)O (configuration not stated) | -0.906%
NC1=NC[C@@H](Cc2ccc(O)cc2)N1CC1CCCCC1 | 19%
C=CCn1nc(C(=O)OCC)cc1-c1sc(NC(=O)c2ccccc2)nc1C | 21.3%
O=C(Nc1cccc(NC(=O)c2ccccc2[N+](=O)[O-])c1)c1ccccc1Cl | -165% (active)
CC1CC(NC(=S)N(C)C)CC(C)(C)C1 (configuration not stated) | -0.254%
Cc1nn(-c2ccccc2)c2c1C(=O)NC(=O)C(C)(C)C2 | -21.5%
COc1ccc(S(=O)(=O)N2CCCCC2)cc1NC(=O)COc1ccccc1 | -11.6%
CC(Sc1ccc(S(=O)(=O)N2CCN(C)CC2)cn1)C(=O)NC1CCCC(C)C1C (configuration not stated) | -1.67%
Cc1cc(=O)oc2cc(NC(=O)C(C)Oc3ccccc3)ccc12 (configuration not stated) | 16.9%
COc1ccccc1C(=O)Nc1ccnn1C1CCN(Cc2cnn(C)c2)CC1 | -32.4%
Cc1ccccc1-c1ccc2c(c1)O[C@@H](CN(C)Cc1ccc(C(=O)O)cc1)[C@@H](C)CN([C@H](C)CO)S2(=O)=O | 16.7%
COc1ccc(CN2CN(C3CCCC3)CSC2=S)cc1 | -9.2%
COc1ccc(/C=C(\NC(=O)c2ccccc2)C(=O)NCCN2CCOCC2)cc1OC | -4.51%
CCCN1Cc2cccc(C(=O)NCc3ccccc3)c2C1=O | -73.5% (active)
O=C(COC(=O)CCc1c[nH]c2ccccc12)Nc1cccc(Cl)c1 | -6.53%
COc1ccc(-n2cc(CN(C)Cc3n[nH]c(=O)[nH]3)c(-c3cccc(F)c3)n2)cc1 | -14.7%
O=C(N=C1SC2CS(=O)(=O)CC2N1Cc1ccccc1)c1ccccc1 (configuration not stated) | -10.6%
CCn1c(CNC(=O)c2ccccc2)nnc1SCC(=O)N1CCN(c2ccccc2)CC1 | -7.37%
CCCS(=O)(=O)N1CCC(CCOc2ccccc2)(C(=O)OCC)CC1 | -4.06%
CCOC(=O)C1(CCOc2ccccc2)CCN(Cc2ccc(C#CCCO)cc2)CC1 | -7.38%
CSCCC(NC(=O)COc1ccccc1)C(=O)OCCOc1ccc(Br)cc1 (configuration not stated) | -21.4%

Structure (SMILES) | activity change
O=C(Nc1ccc(Cl)cn1)c1ccccc1-c1ccccc1 | -14.9%
O=S(=O)(NC1CCCC1)c1ccc(-n2cnnn2)cc1 | 5.4%
Cc1cc(S(=O)(=O)NC2CCCC2)ccc1-n1cnnn1 | -70.6% (active)
CC1CN(C(=O)CCC(=O)NCCCN2CCC(Cc3ccccc3)CC2)c2cc(Cl)ccc2O1 (configuration not stated) | -84.9% (active)
C[C@H]1CN([C@@H](C)CO)C(=O)c2cc(-c3ccccc3F)cnc2O[C@H]1CN(C)C(=O)C1CCOCC1 | -1.4%
CCN1C(=O)[C@H]2[C@@H](c3ccccc3)N[C@]3(CCCN(Cc4ccc(C)cc4)C3=O)[C@H]2C1=O | 28.9%
CC[C@]1(C(=O)OC)[C@H]2C(=O)N(Cc3ccccc3)C(=O)[C@H]2[C@H]2CN=C(SCc3ccccc3)N21 | 14.7%
Cc1nc(N2CCOCC2)c2c(C)c(C(=O)Nc3ccc(C(F)(F)F)cc3)sc2n1 | -41.2%
CC(NC(=O)c1cc(-c2ccccc2)on1)c1ccccc1 (configuration not stated) | -114% (active)
CCOC(=O)c1[nH]ncc1CN1CCCC(C(=O)c2ccc(OC)cc2C)C1 (configuration not stated) | -6.21%
Cc1cccc(S(=O)(=O)N(C)C[C@H]2OCc3cnnn3CCCC(=O)N([C@@H](C)CO)C[C@H]2C)c1 | 36.2%
C/C(=C\c1ccco1)CN1CCC(N2CCC(C(=O)N3CCOCC3)CC2)CC1 | -81.6% (active)
Cc1ccc(S(=O)(=O)N2CCOCC2)cc1NC(=O)c1ccncc1 | 0.781%
CCc1ccc(NC(=O)CN2CCC(C(=O)c3ccc(OC)cc3)CC2)cc1 | -75.5% (active)
Cc1ccc(C(CNC(=O)Nc2ccccc2)N2CCN(C)CC2)cc1 (configuration not stated) | -194% (active)
Cc1ccc(NC(=S)N/N=C2/CCCc3c(C)cc(C)cc32)cc1 | -3.22%
CCN(CC)C(=O)C1=C(C)N(Cc2ccc(F)cc2)C(=O)C(CC(=O)NC2CCCC2)C1 (configuration not stated) | -23.9%
C[C@@H]1CN([C@H](C)CO)C(=O)CCCn2nncc2CO[C@@H]1CN(C)S(=O)(=O)c1cccc(C#N)c1 | -103% (active)
O=S1(=O)CCN(Cc2ccccc2)CC1 | -7.16%
CCCCN1CC(C)(C)[C@H](CC(=O)Nc2ccc(Br)cc2)C1=O | 5.46%
COc1ccc(CN2CCC(c3nc4ccc(Cl)cc4[nH]3)CC2)cc1 | -98.1% (active)
O=C(CC(CC(=O)c1ccccc1)c1ccco1)c1ccccc1 | -1.01%

Structure (SMILES) | activity change
COc1cc(NC(=O)c2ccccc2NS(=O)(=O)c2ccc(Cl)s2)cc(OC)c1 | -9.39%
Cc1ccn(CC(=O)NC2CCCN(Cc3ccccc3F)C2)n1 (configuration not stated) | 7.86%
COC(=O)[C@H]1C[C@H](OC(=O)NCc2ccccc2)[C@@]2(O)CN(S(=O)(=O)c3ccc(C)cc3)CC2[C@H]1C(=O)OC (some centres not stated) | 2.28%
COc1cc(C(=O)NC2CCN(Cc3ccccc3)CC2)cc(Cl)c1OC(C)C | -16.6%
CN(CCN1CCOCC1)Cc1nc(-c2ccc3c(c2)OCO3)no1 | 3.94%
O=C(CSc1nnc(-c2cccnc2)n1Cc1ccco1)c1ccc(Cl)c(Cl)c1 | -12.1%
O=C(CN1CCSCC1)N/N=C/c1ccc(F)cc1 | 1.88%
C[C@H]1CN([C@@H](C)CO)C(=O)c2cc(C3=CCCCC3)cnc2O[C@@H]1CN(C)C(=O)Cc1ccccc1 | -6.94%
C/C=C(\C)C(=O)NCCN1C2=NC[C@H](Cc3ccc(O)cc3)N2C[C@@H]1Cc1ccc(OC)cc1 | -104% (active)
COc1cccc(NC(=S)N(CCc2c(C)[nH]c3ccccc23)Cc2ccco2)c1 | -11%
C[C@H](CO)N1C[C@H](C)[C@@H](CN(C)S(=O)(=O)c2ccc(Oc3ccccc3)cc2)OCc2cn(nn2)CCCC1=O | 2.39%
CN(C)/C=C(/C(=O)c1ccccc1Cl)S(C)(=O)=O | -180% (active)
Cc1ccc(CN2CCC(n3nccc3NC(=O)CCCc3ccccc3)CC2)o1 | 3.89%
Cc1ccc(S(=O)(=O)N2CCOCC2)cc1NC(=O)CSc1nnc(N)s1 | 1.46%
Cc1sc2nc(-c3ccccc3F)oc(=O)c2c1C | 9.16%
O=C1c2ccccc2C(=O)N1CCCCCCN1C(=O)c2ccccc2C1=O | 6.18%
Cc1ccc(S(=O)(=O)N2C[C@H]3C(=O)C[C@@H](c4cccc5ccccc45)N(S(=O)(=O)c4ccc(C)cc4)[C@H]3C[C@H]2c2ccc(Cl)cc2)cc1 | 5.42%
NC(=O)Cc1nc2scc(-c3ccc(Cl)cc3)c2c(=O)[nH]1 | -145% (active)
CSc1ncccc1C(=O)N1CCCC(Nc2ccc(F)c(F)c2)C1 (configuration not stated) | -0.997%
C=CCN1CCN(c2ccncc2S(=O)(=O)N2CCN(C)CC2)CC1 | -3.97%
O=S(=O)(c1cccs1)N1CCN(Cc2ccccc2)CC1 | -4.85%
